# PubChem BioAssay (NCATS)
# “And” between values parts separate entries of the source, which are not always exact repeats. Identical values can stand only once. Records with an inconclusive call do not appear. Unmarked numbers belong to inactive results. The source made the active and inactive calls. The call rests on the fitted dose curve; in most records, active means well fitted inhibition curve with a large enough effect; inconclusive means small, poorly fitted or top-dose-only effect; inactive means flat fitted curve, though single readings scatter.
# Tests used:
# [1] = test system: CRL-7250; assay: Cytotoxic Profiling of Annotated Libraries Using Quantitative High-Throughput Screening (AID 1296008); details: Five cell lines viability, CellTiter-Glo ATP luminescence, 48-72 h; max response: active compounds read low; further: potency means the concentration at half of the fitted maximal effect; on max response: on the % scale 0 is the no-effect control and ±100 the full control effect
# In short: (§1)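 Compounds were pin-transferred onto cells and incubated 48 or 72 hr at 37 degree Celsius, 95% humidity. CellTiter-Glo was added, plates sat 10 min at room temperature, then ATP-coupled luminescence was imaged as the viability read-out.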
# [2] = test system: HEK293; assay: as above; details: Five cell lines viability, CellTiter-Glo ATP luminescence, 48-72 h; max response: active compounds read low
# In short: as §1
# [3] = test system: HaCat; assay: as above; details: Five cell lines viability, CellTiter-Glo ATP luminescence, 48-72 h; max response: active compounds read low
# In short: as §1
# [4] = test system: KB-3-1; assay: as above; details: Five cell lines viability, CellTiter-Glo ATP luminescence, 48-72 h; max response: active compounds read low
# In short: as §1
# [5] = test system: PC49; assay: qHTS profiling for inhibitors of Plasmodium falciparum proliferation (AID 504749);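 further: 0% = DMSO vehicle and full inhibition = artemisinin control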; details: P. falciparum in erythrocytes, SYBR Green DNA, 72 h; series mostly up to 28.7 µM
# In short: (§2)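 Quantitative HTS: compounds pinned into medium, infected erythrocytes added (0.3% parasitemia, 2.5% hematocrit), 72 h culture at 37 C under 5% CO2. Saponin/Triton lysis with SYBR Green I, overnight RT, then fluorescence read.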
# [6] = test system: SC27B; assay: as above; details: P. falciparum in erythrocytes, SYBR Green DNA, 72 h; series mostly up to 28.7 µM
# In short: as §2
# [7] = test system: TAB109; assay: as above; details: P. falciparum in erythrocytes, SYBR Green DNA, 72 h; series mostly up to 28.7 µM
# In short: as §2
# [8] = test system: TAB113; assay: as above; details: P. falciparum in erythrocytes, SYBR Green DNA, 72 h; series mostly up to 28.7 µM
# In short: as §2
# [9] = test system: TAB165; assay: as above; details: P. falciparum in erythrocytes, SYBR Green DNA, 72 h; series mostly up to 28.7 µM
# In short: as §2
# [10] = test system: W2; assay: as above; details: P. falciparum in erythrocytes, SYBR Green DNA, 72 h; series mostly up to 28.7 µM
# In short: as §2
# Further: nearly all actives have a fitted effect of over 60% in size.
smiles,measurement,setting,value
COC(=O)c1cncn1C(C)c1ccccc1 (centres undefined),max response,[1],-11.1%
same,max response,[2],-16.1%
same,max response,[3],-2.03%
same,max response,[4],-9.65%
O=S(=O)(O)C(F)(F)C(F)(F)C(F)(F)C(F)(F)F,max response,[1],-7.36%
same,outcome,[2],inactive
same,max response,[3],2.96%
same,max response,[4],-15.1%
C[C@@H]1[C@H](O)[C@@H](C)C=CC=CCCC=CC=CC=CC=C[C@H](O[C@H]2O[C@@H](C)[C@H](O)[C@@H](N)[C@@H]2O)CC2O[C@](O)(C[C@@H](O)[C@H](O)CC[C@@H](O)C[C@@H](O)C[C@@H](O)CC(=O)O[C@H]1C)C[C@H](O)[C@H]2C(=O)O,max response,[1],4.08%
same,max response,[2],2.42%
same,outcome,[3],inactive
same,outcome,[4],inactive
CCOC(=O)c1c(C(C#N)=CN)c2ccc(Cl)c(Cl)c2n1C,max response,[1],3.66%
same,max response,[2],-12.5%
same,outcome,[3],inactive
same,max response,[4],-3.02%
CC[C@@H](C(N)=O)N1CCCC1=O,max response,[1],0.0308%
same,outcome,[2],inactive
same,outcome,[3],inactive
same,max response,[4],6.38%
c1cc2c(cc1[C@H]1OC[C@H]3[C@H]1CO[C@H]3c1ccc3c(c1)OCO3)OCO2,max response,[1],-11.7%
same,outcome,[2],inactive
same,outcome,[3],inactive
same,max response,[4],6.13%
Cc1nc(-c2ccc(-c3ccc(C(=O)N4CCc5cc6c(cc54)C4(CCN(C)CC4)CO6)cc3)c(C)c2)no1,max response,[1],-11.3%
same,max response,[2],4.59%
same,outcome,[3],inactive
same,max response,[4],2.18%
C[C@@H]1O[C@@H](O[C@@H]2C=C3CC[C@@H]4[C@@H](CC[C@]5(C)[C@H](c6ccc(=O)oc6)CC[C@@]45O)[C@@]3(C)CC2)[C@H](O)[C@H](O)[C@H]1O,Potency,[1],11.8 nM (active)
same,Potency,[2],16.6 nM (active)
same,Potency,[3],46.9 nM (active)
same,Potency,[4],26.4 nM (active)
Cc1[nH]nc2ccc(-c3cncc(OC[C@@H](N)Cc4c[nH]c5ccccc45)c3)cc12,Potency,[1],935 nM (active) and 2.06 µM (active)
same,Potency,[2],132 nM (active) and 103 nM (active)
same,Potency,[3],1180 nM (active)
same,Potency,[4],146 nM (active)
O=c1cccc2n1CC1CNC[C@H]2C1,max response,[1],-0.274%
same,max response,[2],-2.71%
same,max response,[3],-12.2%
same,outcome,[4],inactive
CC(C)N[C@@H]1CCn2c(=O)[nH]c3cccc(c32)[C@@H]1O,outcome,[1],inactive
same,max response,[2],2.71%
same,max response,[3],-2.4%
same,max response,[4],6.91%
CC1=NN=C(c2ccc(N)cc2)c2cc3c(cc2C1)OCO3,outcome,[1],inactive
same,max response,[2],3.46%
same,max response,[3],-15.7%
same,outcome,[4],inactive
O=S(=O)(F)Cc1ccccc1,outcome,[1],inactive
same,outcome,[2],inactive
same,max response,[3],-8.02%
same,max response,[4],3.23%
S=C(NC1CCCCC1)N1CCC(c2cnc[nH]2)CC1,max response,[1],-0.728%
same,max response,[2],-0.423%
same,max response,[3],-12.4%
same,max response,[4],-10.7%
C1=C2CCCN[C@H]2[C@@H]2C[C@H]1[C@@H]1CCCCN1C2,max response,[1],-2.39%
same,max response,[2],0.094%
same,outcome,[3],inactive
same,max response,[4],9.36%
CC(=Cc1csc(C)n1)[C@@H]1C[C@H]2O[C@]2(C)CCC[C@H](C)[C@@H](O)[C@@H](C)C(=O)C(C)(C)[C@@H](O)CC(=O)O1,max response,[1],-93.2%
same,max response,[2],-85.5%
same,max response,[3],-55%
same,Potency,[4],0.1 nM (active)
O=C1CCC[C@@H]2[C@H]3CCCN4CCC[C@@H](CN12)[C@@H]34,max response,[1],0.603%
same,max response,[2],-4.12%
same,max response,[3],3.98%
same,max response,[4],2.17%
CCN1CCN(C(=O)Cc2ccc(Nc3ncc(F)c(Nc4ccc(C(=O)Nc5ccccc5Cl)cc4)n3)cc2)CC1,Potency,[1],26.4 µM (active) and 16.4 µM (active)
same,Potency,[2],3.72 µM (active) and 2.59 µM (active)
same,Potency,[3],8200 nM (active)
same,Potency,[4],1840 nM (active)
NC1CC1c1ccccc1 (centres undefined),max response,[1],-3.17%
same,outcome,[2],inactive
same,max response,[3],-2.49%
same,max response,[4],5.36%
COc1cccc2c1[C@]13CCN(CC4CC4)[C@H](C2)[C@]1(OC)CCC(=O)C3,outcome,[1],inactive
same,outcome,[2],inactive
same,outcome,[3],inactive
same,max response,[4],7.72%
c1ccc2c(CN3CCNCC3)cccc2c1,max response,[1],-5.13%
same,max response,[2],-5.02%
same,max response,[3],2.18%
same,outcome,[4],inactive
O=C1C=CC[C@@H]2[C@H]3CCCN4CCC[C@@H](CN12)[C@@H]34,max response,[1],-6.72% and -5.8%
same,outcome,[2],inactive
same,max response,[3],-19.8% and -9.45%
same,max response,[4],5.89%
C[C@]12Cc3cn[nH]c3C[C@@H]1CC[C@@H]1[C@H]2CC[C@@]2(C)[C@H]1CC[C@]2(C)O,max response,[1],3.97%
same,max response,[2],-21.8%
same,outcome,[3],inactive
same,max response,[4],-0.691%
O=[N+]([O-])/N=C1\NCCN1Cc1ccc(Cl)nc1,max response,[1],-0.312%
same,outcome,[2],inactive
same,max response,[3],-1.41%
same,max response,[4],6.99% and -6.61%
CCN1C[C@]2(OC(=O)c3ccccc3NC(C)=O)CC[C@H](OC)[C@@]34[C@H]5CC6[C@@H](OC)C[C@](O)(C(C[C@@H]23)[C@@H]14)[C@@]5(O)[C@@H]6OC,outcome,[1],inactive
same,max response,[2],-8.41%
same,outcome,[3],inactive
same,outcome,[4],inactive
OCCCBr,max response,[1],-6.12%
same,outcome,[2],inactive
same,max response,[3],-13%
same,max response,[4],-26.3%
O=C(O)COc1ccccc1,Potency,[5],inactive
same,Potency,[6],inactive
same,Potency,[7],inactive
same,Potency,[8],inactive
same,Potency,[9],inactive
same,Potency,[10],inactive
same,max response,[1],4.33%
same,max response,[2],2.38%
same,outcome,[3],inactive
same,max response,[4],-13.1%
